Hit rate of the full screen: of about 400,000 compounds, about 2,100 (0.53%) were called active. About 14% were inconclusive and are not listed. The sample holds actives, similar compounds and a random draw of the others, so the mix is not that of the screen. The rule behind the calls is not given here.
The compounds below were run against Ataxin-2 (Homo sapiens) (UniProt Q99700) (assay: qHTS for Inhibitors of ATXN expression.).
Ataxin-2 (Homo sapiens), sequence (Q99700 whole entry): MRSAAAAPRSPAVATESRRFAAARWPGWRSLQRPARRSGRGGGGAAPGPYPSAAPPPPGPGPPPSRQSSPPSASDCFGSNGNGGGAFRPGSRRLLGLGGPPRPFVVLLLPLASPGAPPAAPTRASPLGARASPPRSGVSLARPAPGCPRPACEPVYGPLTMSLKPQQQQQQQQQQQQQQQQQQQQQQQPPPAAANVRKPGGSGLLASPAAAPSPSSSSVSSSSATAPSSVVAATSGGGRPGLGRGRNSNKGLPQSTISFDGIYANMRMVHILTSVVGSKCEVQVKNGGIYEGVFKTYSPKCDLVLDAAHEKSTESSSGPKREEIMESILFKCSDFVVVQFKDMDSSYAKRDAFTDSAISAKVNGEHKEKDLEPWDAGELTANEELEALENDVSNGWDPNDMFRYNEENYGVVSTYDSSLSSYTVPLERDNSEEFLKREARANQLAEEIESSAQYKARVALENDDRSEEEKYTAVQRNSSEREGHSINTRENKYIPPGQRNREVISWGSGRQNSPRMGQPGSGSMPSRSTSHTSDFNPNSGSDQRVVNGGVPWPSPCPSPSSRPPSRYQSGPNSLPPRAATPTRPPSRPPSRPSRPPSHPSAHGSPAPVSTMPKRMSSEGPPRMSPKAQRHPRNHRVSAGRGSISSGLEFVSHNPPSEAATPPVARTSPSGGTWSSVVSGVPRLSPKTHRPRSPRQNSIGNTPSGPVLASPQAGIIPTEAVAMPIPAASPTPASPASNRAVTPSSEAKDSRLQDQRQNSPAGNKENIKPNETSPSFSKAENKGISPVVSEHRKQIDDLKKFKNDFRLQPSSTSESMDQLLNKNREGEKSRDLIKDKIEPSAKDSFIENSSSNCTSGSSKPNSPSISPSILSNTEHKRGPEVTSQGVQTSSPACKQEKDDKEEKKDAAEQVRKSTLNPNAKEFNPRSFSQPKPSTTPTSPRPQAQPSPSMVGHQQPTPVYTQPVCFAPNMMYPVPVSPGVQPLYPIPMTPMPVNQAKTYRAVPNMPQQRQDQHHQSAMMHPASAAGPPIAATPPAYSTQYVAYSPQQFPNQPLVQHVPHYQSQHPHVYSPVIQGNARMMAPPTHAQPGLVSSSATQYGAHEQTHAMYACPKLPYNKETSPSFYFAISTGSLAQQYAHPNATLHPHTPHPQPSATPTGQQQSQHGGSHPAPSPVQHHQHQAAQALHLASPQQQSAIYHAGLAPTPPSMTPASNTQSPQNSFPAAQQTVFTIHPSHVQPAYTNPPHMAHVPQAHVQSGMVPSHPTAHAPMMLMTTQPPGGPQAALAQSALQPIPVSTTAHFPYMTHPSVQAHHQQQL
Assay type: functional
In the case of CCOc1ccccc1C(=O)NC(C(=O)NCc1ccc(F)cc1)C(C)C (stereo unspecified), the Potency is reported as “inactive”.
O=c1oc2cc(O)ccc2cc1-c1nc2c(s1)CCc1ccccc1-2 was tested, and the Potency was “inactive”.
With CSC1=NCCN1S(=O)(=O)c1ccc(C)cc1 the Potency was “inactive”.
For COn1c(=O)c(-c2ccc(F)cc2)[n+]([O-])c2ccccc21, the Potency was “inactive”.
Cc1ccc(C2C=C(c3ccc(Cl)cc3)Nc3nc(NC(=O)c4ccco4)nn32)cc1 (stereo unspecified) was tested, and the Potency was “inactive”.
In the case of O=C(CCNC(=O)c1ccccc1)Nc1nc2ccccc2s1, the Potency is reported as “inactive”.
With CCN1CCC(O)(/C=C/c2ccc(C)cc2)C(C(=O)/C=C/c2ccc(C)cc2)C1 (stereo unspecified) the Potency was 31.6 µM (active).
With O=C(c1cnn(-c2ccccc2)c1)c1ccccc1O the Potency was “inactive”.
With CC(OC(=O)C1COc2ccccc2O1)C(=O)c1ccccc1 (stereo unspecified) the Potency was “inactive”.
With CN(Cc1ccc(Cl)s1)C(=O)CCl the Potency was 23.8 µM (active).
With CCN(CC)C(=O)c1cc(-c2ccc3c(c2)OCO3)on1 the Potency was “inactive”.
With CCCCCC(=O)N[C@@H](c1ccccc1)[C@@H](O)C(=O)O[C@H]1C[C@@]2(O)[C@@H](OC(=O)c3ccccc3)C3[C@](C)(C(=O)[C@H](OC(C)=O)C(=C1C)C2(C)C)[C@@H](O)C[C@H]1OC[C@@]31OC(C)=O (stereo partly specified) the Potency was 6.31 µM (active).
Cc1ccc(S(=O)(=O)N(Cc2ccccc2)c2ccccc2C(=O)N2CCCCC2)cc1 was tested, and the Potency was 31.6 µM (active).
For COc1ccc(Nc2cc(C)c3cc(NC(=O)Cc4c(F)cccc4Cl)ccc3n2)cc1, the Potency was “inactive”.
O=C(NC(=S)NCc1ccco1)c1ccc(Br)cc1 was tested, and the Potency was “inactive”.
COc1ccc([C@H]2/C=C\CN(C(=O)CC(C)(C)C)[C@@H](C)C(=O)N2Cc2ccc(F)cc2)cc1 was tested, and the Potency was 35.5 µM (active).
For Cc1ccc(S(=O)(=O)N2CCCc3cc(NS(=O)(=O)c4ccccc4)ccc32)cc1, the Potency was 39.8 µM (active).
In the case of COc1ccccc1/C=C/C(=O)NCC(=O)N=Nc1c(O)[nH]c2ccccc12, the Potency is reported as “inactive”.
For CS(=O)(=O)c1ncc(Cl)c(C(=O)Nc2ccc(N3CCOCC3)cc2)n1, the Potency was 25.1 µM (active).
For COc1ccc(C(CCN2CCCC(C)C2)c2c(OC)cc(OC)c3c(-c4ccccc4)cc(=O)oc23)cc1 (stereo unspecified), the Potency was 31.6 µM (active).
In the case of COc1ccccc1/N=C/c1c(C)c(C#N)c2nc3ccccc3n2c1O, the Potency is reported as “inactive”.
In the case of Cn1nc(NC(=O)C(F)(F)F)c2ncc(-c3ccc(Cl)cc3)nc21, the Potency is reported as “inactive”.
For Cc1nc2ccc(Cl)cn2c1[N+](=O)[O-], the Potency was “inactive”.
In the case of CCCNC(=O)c1cnn2c(C(F)F)cc(-c3ccccc3)nc12, the Potency is reported as “inactive”.
CCOC(=O)c1ccc(N2C(=O)C=CC2=O)cc1 was tested, and the Potency was 39.8 µM (active).
O=C1C=C(NCCc2ccccc2)C2(CCCCC2)O1 was tested, and the Potency was “inactive”.
In the case of CCOc1ccc(/C=N/NC(=O)Cc2cccs2)cc1, the Potency is reported as “inactive”.
With Nc1ccc(SCc2nc3cccc4c3n2CCC4)cc1 the Potency was “inactive”.
In the case of CCCCCCSc1cc(-c2nc3cc(C)ccn3c2NCCCC)ccc1OC, the Potency is reported as 35.5 µM (active).
In the case of Cc1cc(C)cc(NC(=O)Cn2cc(C=O)c3ccccc32)c1, the Potency is reported as “inactive”.
For Cc1c(O)ccc2cc(S(=O)(=O)c3ccccc3)c(=O)oc12, the Potency was “inactive”.
In the case of CS(=O)(=O)c1nc(-c2ccc(Br)cc2)cc(-c2ccccc2)c1C#N, the Potency is reported as 28.2 µM (active).
For N#Cc1c(N)n(CCOC(=O)c2ccc(Cl)cc2)c2nc3ccccc3nc12, the Potency was “inactive”.
COc1ccc(Cl)cc1NC(=O)CNC(c1ccccc1)c1ccccc1 was tested, and the Potency was “inactive”.
With CSc1nc(C(=O)NCc2nc(-c3cccc(NC(=O)c4ccccn4)c3)oc2C)cs1 the Potency was “inactive”.
For CC(c1ccccc1)N(C)C(=O)CN1CCN(S(=O)(=O)c2ccc3c(c2)OCCCO3)CC1 (stereo unspecified), the Potency was “inactive”.
N#Cc1ncc(Cc2ccccc2)nc1C#N was tested, and the Potency was 39.8 µM (active).
For CC(C)CC1C(=O)N(Cc2cn(Cc3ccco3)nn2)CCS(=O)(=O)N1Cc1ccc(-c2cccc(CO)c2)cc1 (stereo unspecified), the Potency was 35.5 µM (active).
Cc1ccc2oc(=O)c3cnn(CC(=O)Nc4ccccc4N4CCN(C)CC4)c3c2c1 was tested, and the Potency was 7.08 µM (active).
With OCCCNCc1ccc(-c2ccccc2)cc1 the Potency was “inactive”.
In the case of CCCNC(=O)c1c(N)n(-c2cccc(OC)c2)c2nc3ccccc3nc12, the Potency is reported as “inactive”.
For COc1cccc(C(=O)COC(=O)CCC(=O)c2ccccc2)c1, the Potency was “inactive”.
With O=C(NC(CC(=O)N1CCN(c2ccccc2)CC1)c1ccccc1)c1ccccc1 (stereo unspecified) the Potency was “inactive”.
For Cc1cc(O)c(CN(C)C)c2c1C(=O)/C(=C/c1ccco1)O2, the Potency was “inactive”.
Cc1ccc(S(=O)(=O)NN2C(=O)c3ccccc3NC2c2ccccc2)cc1 (stereo unspecified) was tested, and the Potency was 35.5 µM (active).
For COc1ccc([N+](=O)[O-])c(S(=O)(=O)c2ccc(Cl)cc2)n1, the Potency was 14.1 µM (active).
With CN(/N=C/c1ccc2c(c1)OCO2)c1nc(N2CCOCC2)nc(N2CCOCC2)n1 the Potency was “inactive”.
With O=C(O)c1cc(-c2c[nH]c3ccccc23)nc2ccc3ccccc3c12 the Potency was “inactive”.
COCCn1c(=N)c(C(=O)NCC2CCCO2)cc2c(=O)n3ccccc3nc21 (stereo unspecified) was tested, and the Potency was “inactive”.
With CCOCCCn1c(=N)c(C(=O)NC(C)c2ccccc2)cc2c(=O)n3cc(C)ccc3nc21 (stereo unspecified) the Potency was “inactive”.
CC(C)c1ccc(CNc2nc(NCC3CC3)nc3ccsc23)cc1 was tested, and the Potency was 28.2 µM (active).
Cc1c(-c2ccc(Cl)cc2)c(=O)oc2c(CN3CCN(CCO)CC3)c(O)ccc12 was tested, and the Potency was “inactive”.
In the case of CC(C)(C)c1cc(C(=O)NN)n(Cc2ccc(F)cc2)n1, the Potency is reported as “inactive”.
With CC1(C)CC(NC(=O)c2sc3cc(Cl)ccc3c2Cl)CC(C)(C)N1 the Potency was “inactive”.
O=C(CCCCCn1c(=S)[nH]c2ccc(N3CCOCC3)cc2c1=O)NCCc1ccccc1 was tested, and the Potency was “inactive”.
FC(F)(F)c1cnc(C(c2ccccn2)c2nc[nH]n2)c(Cl)c1 (stereo unspecified) was tested, and the Potency was “inactive”.
Cc1c(S(=O)(=O)N2CCN(c3cccc(C(F)(F)F)c3)CC2)c(=O)n(C)c(=O)n1C was tested, and the Potency was “inactive”.
With COc1ccc(C(=O)/C=C/c2cn(CC(O)CN(CC(C)C)CC(C)C)c3ccccc23)cc1 (stereo unspecified) the Potency was “inactive”.
With O=C(NC(Cc1ccccc1)C(=O)Oc1ccc2c(C(F)(F)F)cc(=O)oc2c1)OCc1ccccc1 (stereo unspecified) the Potency was “inactive”.
With CCC1=NN(C(=O)c2ccccc2O)C(O)(c2ccccc2)C1 (stereo unspecified) the Potency was 25.1 µM (active).
In the case of Cc1cc(=O)n2c(n1)SCOC2, the Potency is reported as “inactive”.
For CCCCCCNC(=O)O[C@H]1CN(C(=O)OC(C)C)N(C(=O)OC(C)C)[C@@H]2CN(S(=O)(=O)c3ccc(C)cc3)C[C@]12O, the Potency was 22.4 µM (active).
In the case of O=C(Cc1csc(Nc2nc(S)nc3ccccc23)n1)NCCCN1CCN(c2cccc(Cl)c2)CC1, the Potency is reported as “inactive”.
Cc1ccc(C2C=C(c3ccc(F)cc3)Nc3nc(CCCO)nn32)cc1 (stereo unspecified) was tested, and the Potency was “inactive”.
In the case of O=c1oc2cc(O)ccc2c2ccccc12, the Potency is reported as “inactive”.
In the case of Cc1ccc2c(CNCc3ccc(C)o3)c(C(=O)O)n(Cc3ccc(F)cc3)c2c1, the Potency is reported as 35.5 µM (active).
In the case of O=S(=O)(CCSc1ccccn1)c1nc2ccccc2s1, the Potency is reported as 22.4 µM (active).
For CN(C)c1ccc(/C=N/CCc2ccc(S(N)(=O)=O)cc2)cc1, the Potency was “inactive”.
In the case of O=S(=O)(O)c1cccc(N=Nc2c(O)ccc3ccccc23)c1, the Potency is reported as 39.8 µM (active).
For CCN(CC)S(=O)(=O)c1cccc(C(=O)N/N=C(\C)c2ccc(O)cc2O)c1, the Potency was “inactive”.
For COCc1cc(C)nc(SCC(=O)Oc2ccc(Cl)cc2)c1C#N, the Potency was “inactive”.
In the case of CC(=O)C1=NN(c2ccccc2)C(c2ccc3c(c2)OCO3)N1c1ccccc1 (stereo unspecified), the Potency is reported as “inactive”.
For COc1cc2c(cc1OC)CN(Cc1cc(=O)oc3c(C)c(C)ccc13)CC2, the Potency was “inactive”.
In the case of C/C(CC(=O)Nc1ccc2c(c1)OCCO2)=N\NC(=O)COc1ccccc1C, the Potency is reported as “inactive”.
COC(CNC(=O)c1ccc2c3c(onc13)-c1ccccc1C2=O)OC was tested, and the Potency was 22.4 µM (active).
For CNC(=O)/C(C#N)=C/c1c(N2CCN(c3ccccc3)CC2)nc2c(C)cccn2c1=O, the Potency was “inactive”.
With COc1cccc(NC(=O)/C(C#N)=C/c2ccc(-c3ccc(C)cc3)o2)c1 the Potency was “inactive”.
CC(C)(C)NC(=O)C(c1cccnc1)N(C(=O)c1csnn1)c1ccccc1 (stereo unspecified) was tested, and the Potency was “inactive”.
For Cc1ccccc1Nc1nc(N)nc(CN(C)Cc2ccccc2Cl)n1, the Potency was “inactive”.
NC(Cc1ccc(C(F)(F)F)cc1)c1csc(NC(=O)Nc2ccccc2)n1 (stereo unspecified) was tested, and the Potency was 35.5 µM (active).
For COc1ccccc1NC(=O)c1sc2nc(C)c(C(=O)Nc3ccc(Cl)cc3)c(-c3ccc(Br)cc3)c2c1N, the Potency was “inactive”.
Cc1nc2c(-c3ccc(Cl)cc3)cnn2c2c1CCC2 was tested, and the Potency was “inactive”.
O=C(OCc1ccccc1)N1CCc2ccccc21 was tested, and the Potency was “inactive”.
In the case of COc1cc(/C=C/c2sc3ccccc3[n+]2CCCS(=O)(=O)[O-])ccc1O, the Potency is reported as 18.9 µM (active).
With O=C1CCC([N+](=O)[O-])C(c2ccc3c(c2)OCO3)N1 (stereo unspecified) the Potency was “inactive”.
With COCCNC(=O)c1nn2c(C(F)(F)F)cc(-c3ccccc3)nc2c1Cl the Potency was “inactive”.
CN(Cc1ccccc1)c1ccc(C(CC(N)=O)NC(=O)Cc2ccc(Br)cc2)cc1[N+](=O)[O-] (stereo unspecified) was tested, and the Potency was 35.5 µM (active).
For Cc1ccc(O)c(C(=O)CC(=O)c2ccccc2Cl)c1, the Potency was “inactive”.
Cc1ccc(C(=O)C(C)[n+]2cccc(C(N)=O)c2)cc1 (stereo unspecified) was tested, and the Potency was “inactive”.
In the case of Cc1ccc(Cn2c(C(=O)O)c(CNCc3ccc(OC(C)C)cc3)c3ccc(C)cc32)cc1, the Potency is reported as 35.5 µM (active).
For CCn1c2ccccc2c2nc3cc(C(=O)O)ccc3nc21, the Potency was “inactive”.
With CN(CC(=O)Nc1cccc(C#N)c1)Cc1ccc(Cl)cc1 the Potency was “inactive”.
For Cc1cccc(Cn2ncc(Cl)c(Cl)c2=O)c1, the Potency was 39.8 µM (active).
In the case of Cc1ccc2nc3c(cc2c1)c(C)nn3-c1ccccc1, the Potency is reported as “inactive”.
Nc1c(-c2ccc3c(c2)OCCO3)oc2ccccc2c1=O was tested, and the Potency was “inactive”.
For CC(C)c1ccc(CN2CCN(S(=O)(=O)c3ccc(Cl)s3)CC2)cc1, the Potency was “inactive”.
In the case of COc1cccc(CN2CCNC(=O)C2CC(=O)NC2CCOCC2)c1OC (stereo unspecified), the Potency is reported as “inactive”.
With CNC(=O)c1ccc(NC(=O)C2CCN(S(=O)(=O)c3cccc(C(F)(F)F)c3)CC2)cc1 the Potency was “inactive”.
With Cc1cc(O)c(C(C)C)cc1C1(c2cc(C(C)C)c(O)cc2C)OC(=O)c2ccccc21 the Potency was 31.6 µM (active).
In the case of COC(=O)C1=CN(CCOC23CC4CC(CC(C4)C2)C3)C=C(C(=O)OC)C1c1ccsc1, the Potency is reported as “inactive”.
Cn1cc(/C=N/Nc2ccccc2)c2ccccc21 was tested, and the Potency was “inactive”.
